Hits are enriched below; roughly 1.7% of the tested compounds scored in any of these assays.
KCNH2 3.1 inh = qHTS for Inhibitors of KCHN2 3.1: Mutant qHTS; Potassium voltage-gated channel subfamily H member 2, brain isoform KCNH2 3.1 (human); U2OS KCNH2 3.1, thallium flux FluxOr; stronger effect = lower value; activity change, % (tested at about 1.8 µM); hit rate 0.95% among 340,000;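 active = maximum activity change below -70%; inconclusive = maximum activity change from -70% to -50%; inactive = maximum activity change above -50%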;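 also: thallium influx rate constant from kinetic fluorescence after stimulation buffer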
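U2OS cells transduced with KCNH2 3.1 mutant virus (1.77 x 10^8 /mL, 4 h), plated overnight at 37 C, loaded 45 min with FluxOr dye plus Red40 quencher. Thallium flux rate constant from kinetic reads after stimulation buffer, normalised to controls.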
TRHR agonist-1 = qHTS for Small Molecule Agonists and Allosteric Enhancers of Human TRH Receptor: Primary Screen for Agonists. Thyrotropin-releasing hormone receptor (Homo sapiens), P34981. hit rate 0.18% among 360,000. AID 493084, 2011. activation, % at 2 µM. TRHR cells, calcium flux fluo-8, FDSS agonist mode; in the data active = activation above about 30%
Target sequence (P34981 whole entry, looked up): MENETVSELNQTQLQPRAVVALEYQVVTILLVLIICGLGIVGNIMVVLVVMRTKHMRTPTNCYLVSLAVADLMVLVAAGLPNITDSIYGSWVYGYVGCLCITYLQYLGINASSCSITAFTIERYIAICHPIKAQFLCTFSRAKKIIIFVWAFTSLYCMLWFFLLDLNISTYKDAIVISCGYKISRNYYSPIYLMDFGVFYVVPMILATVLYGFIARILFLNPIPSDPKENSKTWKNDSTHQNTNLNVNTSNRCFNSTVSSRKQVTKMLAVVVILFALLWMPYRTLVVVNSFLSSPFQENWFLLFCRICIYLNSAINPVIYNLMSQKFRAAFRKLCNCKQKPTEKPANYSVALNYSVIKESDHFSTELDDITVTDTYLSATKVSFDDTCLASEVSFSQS
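Agonist-mode FDSS calcium read (Ex 480/Em 530, 1 s cycles) in 1536-well TRHR cells with fluo-8 dye, after 10-cycle baseline and 23 nL compound addition; TRH at EC20 (10 nM final) added afterwards for the enhancer phase.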
TRPML1 blocker = qHTS for Inhibitors of the Human Mucolipin Transient Receptor Potential 1 (TRPML1). Mucolipin-1 (Homo sapiens), Q9GZU1. TRPML1-inducible cells, Ca2+ dye fluorescence, FDSS; stronger effect = lower value; inhibition of EC80 agonist-evoked calcium signal. activity change, negative = inhibition, % (test concentration not listed). hit rate 0.02% among 390,000. AID 624415, 2012; in the data active = activity change below about -50%; inconclusive = between about -30% and that limit;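 also: stimulus is agonist 54-4 at its EC80 concentration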
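TRPML1-DL cells, Tet-induced overnight (~16 h, 37 °C) at 1,500 cells/well, were loaded with Ca8 no-wash dye plus quencher for 45-90 min at room temperature. Compounds were pinned during FDSS kinetic reading; agonist 54-4 at EC80 (4 uM final) then added.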
KCNH2 WT inh = qHTS for Inhibitors of KCHN2 3.1: Wildtype qHTS | Voltage-gated inwardly rectifying potassium channel KCNH2 (Homo sapiens), Q12809 | U2OS, BacMam KCNH2, thallium flux FluxOr; stronger effect = lower value | activity change, % at 1.84 µM | hit rate 0.37% among 340,000 | AID 720551, 2013;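 active = maximum activity change below -70%; inconclusive = maximum activity change between -70% and -50%; inactive = maximum activity change above -50%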
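U2OS cells were transduced with wild-type KCNH2 virus (2.03 x 10^8 / mL) for 4 h at room temperature, then cultured overnight at 37 C. Thallium flux was read with FluxOr dye. Rate constants were normalized to DMSO controls.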
TRHR enhancer-1 = qHTS for Small Molecule Agonists and Allosteric Enhancers of Human TRH Receptor: Primary Screen for Enhancers; enhancement, % at 2 µM; hit rate 0.66% among 360,000; TRHR cells, fluo-8 calcium fluorescence, EC20 TRH enhancement; Thyrotropin-releasing hormone receptor (Homo sapiens), P34981; AID 493056, 2011; in the data active = enhancement above about 30%
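Enhancer read-out: after compound pinning and an initial kinetic agonist-mode read, an EC20 of TRH (10 nM final) was injected and fluo-8 calcium signal (Ex 480/Em 530) followed at 1 s/cycle for 100 cycles in TRHR-expressing cells.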
TRPML1 ag = qHTS for Agonists of the Human Mucolipin Transient Receptor Potential 1 (TRPML1) | Mucolipin-1 (Homo sapiens), Q9GZU1 | TRPML1-expressing cells, Ca2+ dye fluorescence, FDSS | activation, % (no concentration beside the values) | hit rate 0.12% among 410,000 | AID 624414, 2012; in the data active = activation above about 50%; inconclusive = mostly about 30% to 49%
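Agonist activity was taken from a 110 s kinetic Ca2+ dye read on the FDSS after pinning compounds onto TRPML1-DL cells. The cells were seeded at 1,500/well with Tet inducer, incubated about 16 h, then dye-loaded at room temperature.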
TRHR enhancer-2 = qHTS for Small Molecule Agonists and Allosteric Enhancers of Human TRH Receptor: Confirmation Screen for Enhancers; shares compounds with TRHR enhancer-1; TRH receptor cell assay, enhancer confirmation qHTS; activity change, negative = inhibition, % at 46.1 µM; 970 tested, under 10 active;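 also: compound effect scored on response to added TRH at EC20 of 10 nM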
TRHR agonist-2 = qHTS for Small Molecule Agonists and Allosteric Enhancers of Human TRH Receptor: Confirmation Screen for Agonists; shares compounds with TRHR enhancer-1; TRHR-expressing cells, agonist activation read-out; Potency, µM (highest dose often 46.1 µM), usual class: activators; hit rate 8% among 970; also: nearly all actives have a fitted effect of over 75% in size
Each line names hits and unclear results; the compound was inactive in the other large screens (follow-up assays come after a bar, where shown). Unless noted, calls follow the shape of the dose curve; as a rule, active = well fitted curve in the direction sought with a large enough effect; inconclusive = small, poorly fitted or top-dose-only effect, or another doubt; inactive = no such curve, though single readings can be large; an effect the other way counts as inactive or inconclusive.

COc1ccc(CN(C(=O)c2cc(=O)c3cc(C)cc(C)c3o2)C2CCS(=O)(=O)C2)cc1 (centres undefined)	none
FC(F)(F)c1ccccc1Cc1c(-c2ccc(Cl)cc2)nc2ccc(Br)cn12	none (no result: KCNH2 3.1 inh, TRHR agonist-1, TRPML1 blocker, KCNH2 WT inh, TRHR enhancer-1)
CC(=O)c1nnn(-c2nc(N3CCCC3)nc(N(c3ccccc3)c3ccccc3)n2)c1C	TRHR enhancer-1 45 | TRHR enhancer-2 inactive | TRHR agonist-2 inactive
CCn1c(SCC(=O)Nc2cccc(C(C)=O)c2)nnc1C(C)C	TRHR agonist-1 39 | TRHR enhancer-2 inactive | TRHR agonist-2 inactive
COc1cc(C)c(NC(=O)c2cc(C3CC3)nc3c2cnn3C(C)C)cc1OC	none
CCOC(=O)C1(CCCc2ccccc2)CCN(Cc2ccn[nH]2)CC1	none
O=C(c1ccc(CSc2nc3ccncc3n2Cc2cccc(F)c2)cc1)N1CCCCCC1	none (no result: KCNH2 3.1 inh, KCNH2 WT inh)
CCCC(=O)NC1C2CC3CC(C2)CC1C3 (centres undefined)	TRHR enhancer-1 51 | TRHR enhancer-2 inactive | TRHR agonist-2 inactive
COc1cc(NC(=O)CSc2nc3[nH]ncc3c(=O)n2-c2ccccc2C)cc(OC)c1OC	none
COc1cccc(NC(=O)CN(c2ccc(C)cc2)S(=O)(=O)c2c(C)nn(C)c2C)c1	TRHR agonist-1 33 | TRHR enhancer-2 inactive | TRHR agonist-2 inactive
COc1ccccc1/C=N/OCc1cc(C(C)=O)ccc1OC	TRHR enhancer-1 56 | TRHR enhancer-2 inactive | TRHR agonist-2 inactive
COc1ccccc1NS(=O)(=O)c1cccc(C(=O)N/N=C/c2c(C)nn(-c3ccccc3)c2N2CCCC2)c1	none | TRHR enhancer-2 inactive | TRHR agonist-2 inactive
CC1CC=CC2C1C(=O)N(Cc1ccccc1)C2c1ccc(/C=C/c2ccccc2)cc1F (centres undefined)	none (no result: KCNH2 3.1 inh, TRHR agonist-1, KCNH2 WT inh, TRHR enhancer-1)
CC1CCC2C(=O)N(c3cccc(C(=O)Nc4ccc(F)cc4)c3)C(=O)C2C1 (centres undefined)	TRHR enhancer-1 57 | TRHR enhancer-2 inactive | TRHR agonist-2 inactive
COc1cccc(NC(=O)c2cc3ccccc3o/c2=N\O)c1	TRHR enhancer-1 49 (no result: TRPML1 blocker, TRPML1 ag) | TRHR enhancer-2 inactive | TRHR agonist-2 inactive
Cc1ccnc2nc(C(=O)OCC(=O)Nc3ccc4c(c3)OCCO4)nn12	none (no result: TRHR agonist-1, TRHR enhancer-1)
c1ccc(-n2cccc2CNC2CCCCC2)cc1	TRHR enhancer-1 48 | TRHR enhancer-2 inactive | TRHR agonist-2 inactive
COc1cccc(C2c3[nH]c4ccccc4c3CCN2Cc2cnn(C)c2)c1 (centres undefined)	TRHR enhancer-1 61 | TRHR enhancer-2 inactive | TRHR agonist-2 inconclusive
COc1cccc(N=C2NC(=O)/C(=C/c3cc([N+](=O)[O-])ccc3O)S2)c1	TRHR agonist-1 55 | TRHR enhancer-2 inactive | TRHR agonist-2 inconclusive
Cc1c(/C=N/O)c2ccccn2c1C=O	TRHR enhancer-1 60 | TRHR enhancer-2 inactive | TRHR agonist-2 inactive
CN1CCN(NC(=O)NC2CCCCC2)CC1	TRHR enhancer-1 41 | TRHR enhancer-2 inactive | TRHR agonist-2 inactive
CN1CCN(C(=S)NC(=O)c2cccc([N+](=O)[O-])c2)CC1	TRHR enhancer-1 50 | TRHR enhancer-2 inactive | TRHR agonist-2 inactive
Cc1ccc(NC(=O)CN2CCc3ccccc3C2)cc1S(=O)(=O)N(C)C	TRHR enhancer-1 58 | TRHR enhancer-2 inactive | TRHR agonist-2 inactive
COc1ccc(-c2ccc3c(c2)S(=O)(=O)c2cccc(C(=O)NC4CCCCC4)c2C3=O)cc1OC	none
CCOC(=O)/C(C#N)=C(C)/C=C1\Sc2ccccc2N1CC	TRHR agonist-1 33, TRPML1 ag 52 | TRHR enhancer-2 inactive | TRHR agonist-2 21µM
COc1ccc(C(C)(C)C)cc1NC(=O)c1ccc[n+]([O-])c1	TRHR enhancer-1 53 | TRHR enhancer-2 inactive | TRHR agonist-2 inactive
N#C/C(=C\c1ccc(Sc2ccccc2)o1)c1nc2ccccc2[nH]1	KCNH2 3.1 inh inconclusive
CCOC(=O)CSc1nnc(Cc2ccc(OC)cc2)n1-c1ccccc1	none
O=C(c1cccc(S(=O)(=O)N2CCCc3ccccc32)c1)N1CCN(c2ccccc2)CC1	none (no result: TRHR agonist-1, TRHR enhancer-1)
Cc1c(NC(=O)C(C)OC(=O)c2c3c(nc4ccccc24)CCC3)c(=O)n(-c2ccccc2)n1C (centres undefined)	TRHR enhancer-1 49 | TRHR enhancer-2 inactive | TRHR agonist-2 inactive
CC(C)(C)c1ccc(OCCCC(=O)NNC(=O)c2ccccc2O)cc1	TRHR enhancer-1 41 | TRHR enhancer-2 inactive | TRHR agonist-2 inactive
COc1ccc(C(=O)NNC(=S)NC(=O)c2cccs2)cc1	none
O=C(CCN1C(=O)C2CCCCC2C1=O)N1CCN(S(=O)(=O)c2ccccc2)CC1 (centres undefined)	TRHR enhancer-1 41 | TRHR enhancer-2 inactive | TRHR agonist-2 inactive
CCOC(=O)c1[nH]c(C)c(C(=O)N(CC)CC)c1C	TRHR enhancer-1 52 | TRHR enhancer-2 inactive | TRHR agonist-2 inactive
CCc1ccc(NC(=S)N2CCCC2)cc1	none
COc1cccc(NS(=O)(=O)c2ccc3c(c2)N(C(C)=O)CCO3)c1	TRHR enhancer-1 104 | TRHR enhancer-2 inactive | TRHR agonist-2 inactive
CC(C)NC(=O)C1Cc2c(-c3ccc(Cl)cc3)ccnc2O1 (centres undefined)	none (no result: KCNH2 3.1 inh, TRHR agonist-1, TRPML1 blocker, KCNH2 WT inh, TRHR enhancer-1)
O=C(CNC(=O)c1ccccc1Cl)OC(C(=O)Nc1cc(C(F)(F)F)ccc1Cl)c1ccccc1 (centres undefined)	none (no result: KCNH2 3.1 inh, TRPML1 blocker, KCNH2 WT inh, TRPML1 ag)
CNC(=O)C(=O)Nc1c(C)cc(C)cc1C	TRHR enhancer-1 41 | TRHR enhancer-2 inactive | TRHR agonist-2 inactive
FC(F)(F)c1ccc(-c2csc(-c3ccno3)n2)cc1	none
COc1ccc(OC)c(NC(=O)c2cccc(N3C(=O)C4C5CCC(C5)C4C3=O)c2)c1 (centres undefined)	none

Screening results from PubChem BioAssay.
